This note sets out measurements from PubChem BioAssay (NCI).

Test systems include HCT-15 colon; HT29 colon; SNB-75 CNS; SNB-19 CNS; U251 CNS; PC-3 prostate; SK-MEL-5 melanoma; UACC-62 melanoma; LOX IMVI melanoma; SK-MEL-28 melanoma; SK-MEL-2 melanoma; EKVX NSCLC; SN12C renal; UO-31 renal; TK-10 renal; ACHN renal; CAKI-1 renal; A498 renal; CCRF-CEM leukemia; MOLT-4 leukemia.
Test in all cases: NCI-60 one-dose screen, 48 h (100 = growth as untreated, 0 = no growth, -100 = all killed)
Holding throughout (conditions): 10 µM

Molecules are shown by their SMILES. The panel holds about 83,000 compounds, 20% with a hit somewhere; the sample as a whole holds those more often.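 Negative percent growth values reflect cell death: -40 means 40% of the cells present at the start died, and -100 means all died.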 Values without a mark were called inactive. Activity calls are given as the source filed them. How the source made its calls: active means growth percent below 10; inactive means the rest.

In the case of `Cn1cc(/C=N/Nc2cccc(Cl)n2)c2ccccc21`, the growth was 28.2% in the assay with HCT-15 colon; 44.1% in the assay with HT29 colon; 70.7% in the assay with SNB-75 CNS; 76.9% with SNB-19 CNS; 56.2% with U251 CNS; 58.4% in the assay with PC-3 prostate. Further, the growth is 71.7% in the assay on SK-MEL-5 melanoma; 67.7% in the assay on UACC-62 melanoma; 50.1% with LOX IMVI melanoma; 104% in the assay with SK-MEL-28 melanoma; 87.5% with SK-MEL-2 melanoma; 57.9% in the assay on EKVX NSCLC. Moreover, the growth is 69.6% with SN12C renal; 40.7% with UO-31 renal; 113% in the assay on TK-10 renal; 71.4% in the assay with ACHN renal; 66.9% in the assay with CAKI-1 renal; 101% with A498 renal. Besides, the growth with CCRF-CEM leukemia is 48.2%; in the assay with MOLT-4 leukemia it was 32.9%.

For the molecule `O=C(Nc1ccc(Cl)c([N+](=O)[O-])c1)Nc1ccc(Cl)c([N+](=O)[O-])c1`, the growth was 7.01% (active) in the assay with HCT-15 colon; 13.1% in the assay on HT29 colon; 61.2% in the assay on SNB-75 CNS; 10.8% in the assay on SNB-19 CNS; 10.6% in the assay on U251 CNS; 10.4% in the assay on PC-3 prostate. The growth with SK-MEL-5 melanoma is -26.7% (active); with UACC-62 melanoma, 3.62% (active); with LOX IMVI melanoma it was -8.77% (active); in the assay on SK-MEL-28 melanoma, 8.08% (active); in the assay with SK-MEL-2 melanoma, 30.7%; with EKVX NSCLC, 17.8%. The growth was 1.65% (active) in the assay on SN12C renal; -2.65% (active) with UO-31 renal; 48.3% with TK-10 renal; 4.21% (active) in the assay with ACHN renal; 8.32% (active) in the assay on CAKI-1 renal; 20.1% in the assay on A498 renal. The results for the growth in the assay with CCRF-CEM leukemia and in the assay on MOLT-4 leukemia were 14.2% and 21.7%, respectively.

Consider `O=C(CNc1nc(-c2ccccc2)cs1)Nc1ccccc1`, for which the growth was -70.6% (active) in the assay with HCT-15 colon; -53.9% (active) with HT29 colon; 29.2% in the assay with SNB-75 CNS; -68.4% (active) in the assay with SNB-19 CNS; -85.2% (active) in the assay on U251 CNS; 12.3% with PC-3 prostate. For the same molecule, the growth in the assay on SK-MEL-5 melanoma was -99.5% (active); in the assay with UACC-62 melanoma, -90.1% (active); in the assay with LOX IMVI melanoma, -90.1% (active); in the assay with SK-MEL-28 melanoma, -60.1% (active); in the assay with SK-MEL-2 melanoma, -68.8% (active); with EKVX NSCLC, -93.3% (active). The growth with SN12C renal was -47.3% (active); in the assay on UO-31 renal, 17.9%; in the assay on TK-10 renal, -79.4% (active); in the assay with ACHN renal, -27.4% (active); in the assay on CAKI-1 renal it was 5.53% (active); with A498 renal, -4.95% (active). Besides, the results for the growth in the assay on CCRF-CEM leukemia and with MOLT-4 leukemia were 14.9% and -3.86% (active), respectively.

As for `COc1cc2c3c(n(CCCN4CCOCC4)c(=O)c2cc1OC)-c1nc2c(cc1C3=O)OCO2`, the growth with HCT-15 colon is 41.5%; in the assay on HT29 colon, 7.3% (active); in the assay with SNB-75 CNS it was 49.9%; in the assay with SNB-19 CNS, 15%; in the assay with U251 CNS, -18.9% (active); in the assay with PC-3 prostate, 43.6%. Further, the growth is -6.78% (active) in the assay with SK-MEL-5 melanoma; -8.82% (active) in the assay on UACC-62 melanoma; -76.6% (active) in the assay on LOX IMVI melanoma; 66.1% in the assay on SK-MEL-28 melanoma; 111% in the assay with SK-MEL-2 melanoma; 48.8% in the assay on EKVX NSCLC. Further, the growth is 8.3% (active) with SN12C renal; 15.3% in the assay on UO-31 renal; 79.5% in the assay on TK-10 renal; -11.7% (active) in the assay with ACHN renal; 6.77% (active) with CAKI-1 renal; 76.9% with A498 renal. In addition, the growth is 14.4% with CCRF-CEM leukemia and 24.7% in the assay with MOLT-4 leukemia.

For `COC(=O)CC1CC1C1Cc2c(nc(N(C)S(C)(=O)=O)nc2C(C)C)-c2ccc(F)cc21` (stereo not given), the growth was 58.7% with HCT-15 colon; 66.9% in the assay on HT29 colon; 92.3% in the assay on SNB-75 CNS; 91.2% with SNB-19 CNS; 84.9% with U251 CNS; 33.9% in the assay on PC-3 prostate. For the same molecule, the growth in the assay with SK-MEL-5 melanoma was 57.2%; in the assay with UACC-62 melanoma, 56.5%; with LOX IMVI melanoma it was 79.1%; in the assay with SK-MEL-28 melanoma, 104%; in the assay on SK-MEL-2 melanoma, 80.9%; with EKVX NSCLC it was 87%. In addition, the growth in the assay with SN12C renal was 94.9%; with UO-31 renal it was 71.5%; with TK-10 renal it was 114%; in the assay with ACHN renal, 86.6%; in the assay on CAKI-1 renal, 52.1%; in the assay on A498 renal, 117%. For the same molecule, the growth in the assay with CCRF-CEM leukemia was 61.5%; in the assay on MOLT-4 leukemia it was 38.6%.

For `Cc1ccc2nc(-c3ccc(-c4nnc(SCC(=O)Nc5ccc(Br)cc5)o4)cc3)[nH]c2c1`, the growth with HCT-15 colon was 42%; with HT29 colon, 77.5%; in the assay on SNB-75 CNS, 83.8%; in the assay with SNB-19 CNS it was 70.3%; in the assay on U251 CNS it was 11.5%; in the assay with PC-3 prostate, 56.8%. The growth in the assay on SK-MEL-5 melanoma is 85.5%; in the assay on UACC-62 melanoma it was 57.3%; in the assay on LOX IMVI melanoma, -12.7% (active); in the assay with SK-MEL-28 melanoma, 92.4%; with SK-MEL-2 melanoma, 83.8%; in the assay on EKVX NSCLC it was 85.1%. Further, the growth in the assay on SN12C renal is 51%; in the assay with UO-31 renal it was 51.5%; with TK-10 renal it was 74.7%; in the assay with ACHN renal, 67.8%; in the assay with CAKI-1 renal, 76.5%; with A498 renal, 83.4%. For the same molecule, the values for the growth in the assay with CCRF-CEM leukemia and with MOLT-4 leukemia were 38.2% and 15.9%, respectively.

For the molecule `CC1=C2C(=C[C@@](C)(COCOCCCl)[C@@H]2O)C(=O)[C@](C)(O)C12CC2`, the growth in the assay on HCT-15 colon is -38.9% (active); in the assay on HT29 colon it was -11.9% (active); in the assay on SNB-75 CNS, -53.2% (active); in the assay on SNB-19 CNS it was -24.4% (active); with U251 CNS, 1.56% (active); with PC-3 prostate, 0.191% (active). The growth in the assay on SK-MEL-5 melanoma was -62.3% (active); in the assay with UACC-62 melanoma it was -87% (active); with LOX IMVI melanoma, -82.2% (active); with SK-MEL-28 melanoma, -82.7% (active); in the assay with SK-MEL-2 melanoma, -100% (active); in the assay on EKVX NSCLC, -62.1% (active). The growth was -63% (active) in the assay with SN12C renal; -44.1% (active) in the assay on UO-31 renal; -1.02% (active) with TK-10 renal; -48% (active) with ACHN renal; -14.7% (active) in the assay with CAKI-1 renal; -31.5% (active) in the assay on A498 renal. Also, the growth in the assay with CCRF-CEM leukemia was 3.19% (active); in the assay with MOLT-4 leukemia it was -12.4% (active).
